Results filed as inconclusive are left out. Activity calls are given as the source filed them. Calls follow the shape of the dose curve; as a rule, active = well fitted inhibition curve with a large enough effect; inconclusive = small, poorly fitted or top-dose-only effect; inactive = flat fitted curve, though single readings scatter.
Experiments:
Assay in all cases: qHTS profiling for inhibitors of Plasmodium falciparum proliferation (AID 504749); also: nearly all actives have a fitted effect of over 60% in size
Conditions in all cases: P. falciparum in erythrocytes, SYBR Green DNA, 72 h; series mostly up to 28.7 µM
[1] = test system: CP305
How it was run: (§1)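 In a 72 h erythrocytic culture (37 C, humidified, 5% CO2) at 2.5% hematocrit and 0.3% starting parasitemia, compounds were tested; SYBR Green I in detergent lysis buffer stained parasite DNA overnight.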

[2] = test system: CP315
How it was run: as §1

[3] = test system: CP325
How it was run: as §1

[4] = test system: CP329
How it was run: as §1

[5] = test system: CP335
How it was run: as §1

[6] = test system: DFO2036
How it was run: as §1

[7] = test system: DIV14
How it was run: as §1

[8] = test system: DIV17
How it was run: as §1

[9] = test system: DIV30
How it was run: as §1

[10] = test system: Dd2
How it was run: as §1

[11] = test system: ECU
How it was run: as §1

[12] = test system: FAB9
How it was run: as §1

[13] = test system: GB4
How it was run: as §1

[14] = test system: HB3
How it was run: as §1

[15] = test system: ICS
How it was run: as §1

[16] = test system: JCK
How it was run: as §1

[17] = test system: N140
How it was run: as §1

[18] = test system: P93_24
How it was run: as §1

[19] = test system: P94_40
How it was run: as §1

[20] = test system: PAD
How it was run: as §1

Measured: Potency

[O-][N+](=Nc1ccccc1)c1ccccc1
inactive: all assays above

CN[C@@H]1[C@H](O[C@H]2[C@H](O[C@H]3[C@H](O)[C@@H](O)[C@H](N=C(N)N)[C@@H](O)[C@@H]3N=C(N)N)O[C@@H](C)[C@]2(O)C=O)O[C@@H](CO)[C@H](O)[C@H]1O
inactive: all assays above

Oc1cc(O)cc(O)c1
inactive: all assays above

NC(=O)C1c2ccccc2CCc2ccccc21
not listed: [17] | [18] | [19]
inactive: all other assays above

Cc1cccc(C)c1NC(=O)C1CCCCN1C (stereo unspecified)
not listed: [13]
inactive: all other assays above

CN1C(=O)C[C@@H](C(=O)N[C@@H](Cc2cnc[nH]2)C(=O)N2CCC[C@H]2C(N)=O)NC1=O
inactive: all assays above

Cc1nc(NS(=O)(=O)c2ccc(N)cc2)nc(C)c1Br
inactive: all assays above

CCCCC/C=C\C/C=C\C/C=C\CCCCC(=O)O
not listed: [13] | [15]
inactive: all other assays above

S=C=Nc1ccc(N=C=S)cc1
inactive: all assays above

FC(F)OC(Cl)C(F)(F)F (stereo unspecified)
not listed: [8]
inactive: all other assays above

Cc1cc2nc3c(=O)[nH]c(=O)nc-3n(C[C@H](O)[C@H](O)[C@H](O)COP(=O)(O)OP(=O)(O)OC[C@H]3O[C@@H](n4cnc5c(N)ncnc54)[C@H](O)[C@@H]3O)c2cc1C
not listed: [9]
inactive: all other assays above

C[C@H]1O[C@@H](O[C@H]2[C@@H](O)C[C@H](O[C@H]3[C@@H](O)C[C@H](O[C@H]4CC[C@@]5(C)[C@H](CC[C@@H]6[C@@H]5C[C@@H](O)[C@]5(C)[C@@H](C7=CC(=O)OC7)CC[C@]65O)C4)O[C@@H]3C)O[C@@H]2C)C[C@H](O)[C@@H]1O
not listed: [7]
inactive: all other assays above

From PubChem BioAssay (NCATS)
